Test results taken from the supplement of paper PMC12282887.
± gives the standard deviation of the averaged measurements.

Columns and labels:
Assay in all cases: promoter activity interaction Z-score (Lux/OD deviation from empty-vector control); higher = stronger promoter induction by the compound
[1] = test system: E. coli BW25113 acrABp lux reporter
Procedure, shortened: (§1)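 E. coli BW25113 (wild type or marA, soxS or rob deletion) carrying low-copy luxCDABE promoter reporters grew in 40 µl LB Lennox in 384-well plates at 37°C. Each compound was tested at four 1:2 dilutions in biological duplicates. OD600 and luminescence were read every 30 min for 12 h. Areas were taken over 0–8 h (wild type) or 1–9 h (mutants), and wells below 10% of median growth area were removed. The score is the Z-transformed residual of growth-normalised luminescence fitted against the empty-vector control.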

[2] = test system: E. coli BW25113 marRABp lux reporter
Procedure, shortened: as §1

[3] = test system: E. coli BW25113 micFp lux reporter
Procedure, shortened: as §1

[4] = test system: E. coli BW25113 ompFp lux reporter
Procedure, shortened: as §1

[5] = 13.5 µg/ml, genetic background: wild type
[6] = 13.5 µg/ml, genetic background: ΔmarA
[7] = 13.5 µg/ml, genetic background: Δrob
[8] = 13.5 µg/ml, genetic background: ΔsoxS
[9] = 26.9 µg/ml, genetic background: wild type
[10] = 26.9 µg/ml, genetic background: ΔmarA
[11] = 26.9 µg/ml, genetic background: Δrob
[12] = 26.9 µg/ml, genetic background: ΔsoxS
[13] = 53.9 µg/ml, genetic background: wild type
[14] = 53.9 µg/ml, genetic background: ΔmarA
[15] = 53.9 µg/ml, genetic background: Δrob
[16] = 53.9 µg/ml, genetic background: ΔsoxS
[17] = 107.7 µg/ml, genetic background: wild type
[18] = 107.7 µg/ml, genetic background: ΔmarA
[19] = 107.7 µg/ml, genetic background: Δrob
[20] = 107.7 µg/ml, genetic background: ΔsoxS

Structure (SMILES): CC(=O)O[C@H]1C[C@@]2(C)[C@@H](C[C@@H](O)[C@H]3[C@@]4(C)CC[C@@H](O)[C@@H](C)[C@@H]4CC[C@@]32C)/C1=C(\CCC=C(C)C)C(=O)O [Fusidic acid]
- promoter activity interaction Z-score [1, 5]: -0.2451 ± 0.00049
- promoter activity interaction Z-score [1, 6]: 0.318 ± 0.51
- promoter activity interaction Z-score [1, 7]: 0.252 ± 0.008
- promoter activity interaction Z-score [1, 8]: 0.129 ± 0.4
- promoter activity interaction Z-score [1, 9]: 0.0211 ± 0.13
- promoter activity interaction Z-score [1, 10]: 0.239 ± 0.78
- promoter activity interaction Z-score [1, 11]: 0.206 ± 0.18
- promoter activity interaction Z-score [1, 12]: 0.227 ± 0.21
- promoter activity interaction Z-score [1, 13]: 0.215 ± 0.26
- promoter activity interaction Z-score [1, 14]: -0.794 ± 0.83
- promoter activity interaction Z-score [1, 15]: 0.292 ± 0.025
- promoter activity interaction Z-score [1, 16]: 0.624 ± 0.086
- promoter activity interaction Z-score [1, 17]: 0.448 ± 0.38
- promoter activity interaction Z-score [1, 18]: -0.757 ± 0.87
- promoter activity interaction Z-score [1, 19]: 0.221 ± 0.22
- promoter activity interaction Z-score [1, 20]: 0.66 ± 0.14
- promoter activity interaction Z-score [2, 5]: -0.438 ± 0.029
- promoter activity interaction Z-score [2, 6]: 0.0154 ± 0.048
- promoter activity interaction Z-score [2, 7]: -0.0451 ± 0.073
- promoter activity interaction Z-score [2, 8]: 0.0686 ± 0.1
- promoter activity interaction Z-score [2, 9]: 0.0382 ± 0.39
- promoter activity interaction Z-score [2, 10]: 0.3 ± 0.31
- promoter activity interaction Z-score [2, 11]: 0.0321 ± 0.089
- promoter activity interaction Z-score [2, 12]: 0.122 ± 0.072
- promoter activity interaction Z-score [2, 13]: 0.384 ± 0.077
- promoter activity interaction Z-score [2, 14]: 0.457 ± 0.14
- promoter activity interaction Z-score [2, 15]: 0.307 ± 0.22
- promoter activity interaction Z-score [2, 16]: 0.418 ± 0.13
- promoter activity interaction Z-score [2, 17]: 0.539 ± 0.64
- promoter activity interaction Z-score [2, 18]: 0.236 ± 0.49
- promoter activity interaction Z-score [2, 19]: 0.523 ± 0.97
- promoter activity interaction Z-score [2, 20]: 1.17 ± 0.92
- promoter activity interaction Z-score [3, 5]: -0.214 ± 0.048
- promoter activity interaction Z-score [3, 6]: -0.0141 ± 0.037
- promoter activity interaction Z-score [3, 7]: -0.006 ± 0.044
- promoter activity interaction Z-score [3, 8]: -0.317 ± 0.02
- promoter activity interaction Z-score [3, 9]: -0.0316 ± 0.083
- promoter activity interaction Z-score [3, 10]: 0.0308 ± 0.044
- promoter activity interaction Z-score [3, 11]: 0.011 ± 0.0025
- promoter activity interaction Z-score [3, 12]: -0.033 ± 0.14
- promoter activity interaction Z-score [3, 13]: 0.0882 ± 0.31
- promoter activity interaction Z-score [3, 14]: -0.146 ± 0.084
- promoter activity interaction Z-score [3, 15]: 0.0235 ± 0.18
- promoter activity interaction Z-score [3, 16]: 0.413 ± 0.28
- promoter activity interaction Z-score [3, 17]: -0.681 ± 0.064
- promoter activity interaction Z-score [3, 18]: -0.356 ± 0.068
- promoter activity interaction Z-score [3, 19]: -0.293 ± 0.013
- promoter activity interaction Z-score [3, 20]: -0.184 ± 0.18
- promoter activity interaction Z-score [4, 5]: -0.312 ± 0.41
- promoter activity interaction Z-score [4, 6]: 0.0814 ± 0.3
- promoter activity interaction Z-score [4, 7]: 0.107 ± 0.54
- promoter activity interaction Z-score [4, 8]: -0.462 ± 0.18
- promoter activity interaction Z-score [4, 9]: -0.129 ± 0.58
- promoter activity interaction Z-score [4, 10]: 0.219 ± 0.59
- promoter activity interaction Z-score [4, 11]: 0.223 ± 0.2
- promoter activity interaction Z-score [4, 12]: -0.211 ± 0.02
- promoter activity interaction Z-score [4, 13]: -0.237 ± 0.057
- promoter activity interaction Z-score [4, 14]: -0.149 ± 0.12
- promoter activity interaction Z-score [4, 15]: -0.602 ± 0.36
- promoter activity interaction Z-score [4, 16]: -0.00876 ± 0.4
